Experimental data as given in PMC5700166.

What was measured:
Experiment in all cases: protein-binding microarray (PBM); PBM: ~300 nM protein, 6 mM HEPES pH 7.8, 80 mM KCl, 0.5 mM EDTA, 0.5 mM EGTA, 6% glycerol, 35 ng/ul poly-dIdC, 1% milk, 1 h, room temperature; Ap Aiptasia and Nv Nematostella (sea anemones) / Co Capsaspora / Aq Amphimedon (sponge) / Dm Drosophila / Hu human; RHD is the Rel homology domain; high values mean tight binding
Details in all cases: dsDNA, one strand shown
[1] = molecular target: T1, GST-Ap-NF-kB RHD (Exaiptasia pallida (Aiptasia), UniProt A0A913YAJ5 2-422)
T1 sequence: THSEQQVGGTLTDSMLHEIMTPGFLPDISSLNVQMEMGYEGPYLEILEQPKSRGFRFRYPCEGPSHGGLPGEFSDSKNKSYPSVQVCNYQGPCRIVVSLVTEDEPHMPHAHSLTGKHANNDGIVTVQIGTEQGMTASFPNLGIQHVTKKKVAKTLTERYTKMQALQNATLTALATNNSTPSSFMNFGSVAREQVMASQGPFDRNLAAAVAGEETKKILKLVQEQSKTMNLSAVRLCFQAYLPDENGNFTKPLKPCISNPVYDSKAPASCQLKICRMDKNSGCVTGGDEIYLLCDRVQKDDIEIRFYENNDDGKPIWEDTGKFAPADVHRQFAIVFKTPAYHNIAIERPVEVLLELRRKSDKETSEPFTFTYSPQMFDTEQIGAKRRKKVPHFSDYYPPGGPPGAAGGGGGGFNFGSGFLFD

[2] = molecular target: T2, GST-Co-NF-kB (Capsaspora owczarzaki, UniProt F1ARL5 200-546)
T2 sequence: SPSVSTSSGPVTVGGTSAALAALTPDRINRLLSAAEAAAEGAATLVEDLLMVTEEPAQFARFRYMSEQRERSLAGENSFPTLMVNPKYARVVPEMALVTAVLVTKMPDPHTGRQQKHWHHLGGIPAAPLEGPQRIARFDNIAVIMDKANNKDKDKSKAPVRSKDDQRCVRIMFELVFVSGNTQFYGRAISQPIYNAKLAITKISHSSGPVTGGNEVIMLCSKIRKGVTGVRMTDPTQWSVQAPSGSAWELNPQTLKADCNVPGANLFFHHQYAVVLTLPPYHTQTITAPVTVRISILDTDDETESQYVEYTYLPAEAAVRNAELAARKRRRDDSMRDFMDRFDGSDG

[3] = molecular target: T3, GST-Dm-Relish (Drosophila melanogaster, UniProt Q94527 99-473)
T3 sequence: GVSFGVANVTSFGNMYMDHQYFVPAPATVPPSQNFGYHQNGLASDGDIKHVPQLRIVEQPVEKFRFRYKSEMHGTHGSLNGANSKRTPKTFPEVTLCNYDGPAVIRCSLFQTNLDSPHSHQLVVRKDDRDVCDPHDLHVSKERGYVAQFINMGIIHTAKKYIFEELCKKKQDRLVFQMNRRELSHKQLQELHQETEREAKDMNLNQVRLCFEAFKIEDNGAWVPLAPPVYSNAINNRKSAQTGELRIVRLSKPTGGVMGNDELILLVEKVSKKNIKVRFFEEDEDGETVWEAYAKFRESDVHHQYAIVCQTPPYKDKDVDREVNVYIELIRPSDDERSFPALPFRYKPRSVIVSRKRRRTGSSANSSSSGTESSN

[4] = molecular target: T4, GST-Aq-NF-kB (Amphimedon queenslandica, UniProt A9Y5G7 2-389)
T4 sequence: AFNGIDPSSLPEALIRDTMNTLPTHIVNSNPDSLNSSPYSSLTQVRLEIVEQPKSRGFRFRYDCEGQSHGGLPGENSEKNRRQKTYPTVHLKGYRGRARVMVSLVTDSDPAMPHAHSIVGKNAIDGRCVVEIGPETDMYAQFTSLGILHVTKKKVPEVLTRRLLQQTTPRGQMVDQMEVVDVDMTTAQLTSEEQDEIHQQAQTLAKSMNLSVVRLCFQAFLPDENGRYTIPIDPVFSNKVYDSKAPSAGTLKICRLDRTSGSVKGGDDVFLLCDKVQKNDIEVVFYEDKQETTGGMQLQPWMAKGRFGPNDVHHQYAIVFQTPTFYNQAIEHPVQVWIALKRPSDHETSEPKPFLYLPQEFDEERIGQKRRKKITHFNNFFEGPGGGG

[5] = molecular target: T5, GST-Nv-NF-kB (Ser allele) (Nematostella vectensis, UniProt A7UNT2 2-411)
T5 sequence: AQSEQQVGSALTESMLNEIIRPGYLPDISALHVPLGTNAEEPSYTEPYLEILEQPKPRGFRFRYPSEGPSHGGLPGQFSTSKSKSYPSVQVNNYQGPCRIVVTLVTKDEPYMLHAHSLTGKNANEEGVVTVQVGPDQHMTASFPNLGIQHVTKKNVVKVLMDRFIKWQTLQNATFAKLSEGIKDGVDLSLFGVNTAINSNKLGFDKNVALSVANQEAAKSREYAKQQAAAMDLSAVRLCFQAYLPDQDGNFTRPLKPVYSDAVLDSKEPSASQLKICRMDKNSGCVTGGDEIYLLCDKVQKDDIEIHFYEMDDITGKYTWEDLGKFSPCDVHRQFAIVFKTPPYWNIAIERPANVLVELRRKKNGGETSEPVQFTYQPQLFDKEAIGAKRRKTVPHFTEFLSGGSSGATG

Sequence | binding signal [1] | binding signal [2] | binding signal [3] | binding signal [4] | binding signal [5]
CCGATTAACATCACCTCCCCCCCTGATGTTAATCGGGTCTTGATTCGCTTGACGCTGCTG | 4.48 z-score | 3.77 z-score | 4.13 z-score | 3.93 z-score | –
CCGATTAACATCACTCCCCCCCCTGATGTTAATCGGGTCTTGATTCGCTTGACGCTGCTG | 5.73 z-score | 6.72 z-score | 4.43 z-score | 4.65 z-score | –
CCGATTAACATCACGGGGTGGCCTGATGTTAATCGGGTCTTGATTCGCTTGACGCTGCTG | 1.24 z-score | 1.78 z-score | 1.37 z-score | 1.55 z-score | –
CCGATTAACATCAGGTAACCCCATGATGTTAATCGGGTCTTGATTCGCTTGACGCTGCTG | 3.05 z-score | 2.06 z-score | 6.29 z-score | 2.29 z-score | –
CCGATTAACATCACCCCAACCCCTGATGTTAATCGGGTCTTGATTCGCTTGACGCTGCTG | 2.55 z-score | 3.44 z-score | 2.69 z-score | 2.27 z-score | –
CCGATTAACATCAAGGGGGGGATTGATGTTAATCGGGTCTTGATTCGCTTGACGCTGCTG | 7.19 z-score | 4.35 z-score | 5.64 z-score | 5.59 z-score | –
CCGATTAACATCAATTCCCCCCCTGATGTTAATCGGGTCTTGATTCGCTTGACGCTGCTG | 8.18 z-score | 8.87 z-score | 6.09 z-score | 6.45 z-score | 7.32 z-score
CCGATTAACATCACGGGCACCCCTGATGTTAATCGGGTCTTGATTCGCTTGACGCTGCTG | 1.72 z-score | 1.34 z-score | 2.01 z-score | 2.04 z-score | –
CCGATTAACATCAAGGTGTTCCCTGATGTTAATCGGGTCTTGATTCGCTTGACGCTGCTG | 1.65 z-score | 2.38 z-score | 4.31 z-score | 2.49 z-score | –
CCGATTAACATCAATACCCCCCCTGATGTTAATCGGGTCTTGATTCGCTTGACGCTGCTG | 6.7 z-score | 6.7 z-score | 5.66 z-score | 4.66 z-score | –
CCGATTAACATCAGGACACCCCATGATGTTAATCGGGTCTTGATTCGCTTGACGCTGCTG | 1.22 z-score | 1.49 z-score | 1.93 z-score | 1.61 z-score | –
